Reference: PubChem BioAssay (NCI)
This is part of a sample that, as a whole, favours compounds with a hit. Of some 83,000 tested, about 20% had one in any assay.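 Testing used 96-well plates and a 48-hour single-concentration exposure. Example: -40 means 40% of the starting cells died.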 Active and inactive are the calls of the source. The calls were made as follows: active = growth percent below 10; inactive = the rest.

Key:
Test in all cases: NCI-60 one-dose screen, 48 h (100 = growth as untreated, 0 = no growth, -100 = all killed)
Conditions in all cases: 10 µM unless noted
HCT-15 colon = system: HCT-15 colon
HT29 colon = system: HT29 colon
SNB-75 CNS = system: SNB-75 CNS
SNB-19 CNS = system: SNB-19 CNS
U251 CNS = system: U251 CNS
PC-3 prostate = system: PC-3 prostate
SK-MEL-5 melanoma = system: SK-MEL-5 melanoma
UACC-62 melanoma = system: UACC-62 melanoma
LOX IMVI melanoma = system: LOX IMVI melanoma
SK-MEL-28 melanoma = system: SK-MEL-28 melanoma
SK-MEL-2 melanoma = system: SK-MEL-2 melanoma
EKVX NSCLC = system: EKVX NSCLC
SN12C renal = system: SN12C renal
UO-31 renal = system: UO-31 renal
TK-10 renal = system: TK-10 renal
ACHN renal = system: ACHN renal
CAKI-1 renal = system: CAKI-1 renal
A498 renal = system: A498 renal
CCRF-CEM leukemia = system: CCRF-CEM leukemia
MOLT-4 leukemia = system: MOLT-4 leukemia

Measured: growth

CN(C)N1C(=O)c2c(Cl)c(Cl)c(Cl)c(Cl)c2C1=O
inactive: HCT-15 colon 109% | HT29 colon 107% | SNB-75 CNS 92.7% | SNB-19 CNS 108% | U251 CNS 102% | PC-3 prostate 99.2% | SK-MEL-5 melanoma 101% | UACC-62 melanoma 104% | LOX IMVI melanoma 96.8% | SK-MEL-28 melanoma 112% | SK-MEL-2 melanoma 105% | EKVX NSCLC 124% | SN12C renal 103% | UO-31 renal 95.9% | TK-10 renal 98% | ACHN renal 133% | CAKI-1 renal 126% | A498 renal 106% | CCRF-CEM leukemia 89% | MOLT-4 leukemia 88.3%

CCCCOC(=O)c1cc(O)c(O)c(O)c1
inactive: HCT-15 colon 49.1% | HT29 colon 85.3% | SNB-75 CNS 55.6% | SNB-19 CNS 88.9% | U251 CNS 65.2% | PC-3 prostate 80.4% | SK-MEL-5 melanoma 93.5% | UACC-62 melanoma 62% | LOX IMVI melanoma 74.4% | SK-MEL-28 melanoma 90.6% | SK-MEL-2 melanoma 75% | EKVX NSCLC 83.6% | SN12C renal 62.7% | UO-31 renal 31.7% | TK-10 renal 73% | ACHN renal 75% | CAKI-1 renal 70.5% | A498 renal 122% | CCRF-CEM leukemia 36.5% | MOLT-4 leukemia 30.7%

O=C(O)c1cc2cc(OCc3ccccc3)ccc2[nH]1
inactive: HCT-15 colon 92.3% | HT29 colon 114% | SNB-75 CNS 87.8% | SNB-19 CNS 86.4% | U251 CNS 105% | PC-3 prostate 102% | SK-MEL-5 melanoma 84.1% | UACC-62 melanoma 79.3% | LOX IMVI melanoma 96.7% | SK-MEL-28 melanoma 48% | SK-MEL-2 melanoma 39.9% | EKVX NSCLC 87.3% | SN12C renal 97.1% | UO-31 renal 74.4% | TK-10 renal 114% | ACHN renal 98.7% | CAKI-1 renal 82.3% | A498 renal 98% | CCRF-CEM leukemia 98.4% | MOLT-4 leukemia 99.5%

Cc1c(C(N)=O)sc2ncn(CC(=O)NN=C3CCCCC3)c(=O)c12
inactive: HCT-15 colon 109% | HT29 colon 90.5% | SNB-75 CNS 102% | SNB-19 CNS 104% | U251 CNS 99.5% | PC-3 prostate 122% | SK-MEL-5 melanoma 106% | UACC-62 melanoma 99.9% | LOX IMVI melanoma 103% | SK-MEL-28 melanoma 118% | EKVX NSCLC 96.6% | SN12C renal 96.3% | UO-31 renal 124% | TK-10 renal 106% | ACHN renal 109% | CAKI-1 renal 132% | A498 renal 111% | CCRF-CEM leukemia 113% | MOLT-4 leukemia 109%
active: SK-MEL-2 melanoma 5.33%

N=c1nc(N2CCCCC2)cc(N)n1O
inactive: HCT-15 colon 97% | HT29 colon 107% | SNB-75 CNS 93.5% | SNB-19 CNS 99.8% | U251 CNS 101% | PC-3 prostate 103% | SK-MEL-5 melanoma 94.8% | UACC-62 melanoma 104% | LOX IMVI melanoma 110% | SK-MEL-28 melanoma 111% | SK-MEL-2 melanoma 118% | EKVX NSCLC 108% | SN12C renal 98.8% | UO-31 renal 104% | TK-10 renal 112% | ACHN renal 97.5% | CAKI-1 renal 101% | A498 renal 117% | CCRF-CEM leukemia 112% | MOLT-4 leukemia 93%

COc1ccc2nc3cc(Cl)ccc3c(NC(=O)CSc3ccc(Cl)cc3)c2c1
active: HCT-15 colon -53.6% | HT29 colon -78.3% | SNB-75 CNS -99.2% | SNB-19 CNS -86.4% | U251 CNS -90.6% | PC-3 prostate -81.8% | SK-MEL-5 melanoma -98% | UACC-62 melanoma -80% | LOX IMVI melanoma -80.3% | SK-MEL-28 melanoma -96.8% | SK-MEL-2 melanoma -88.5% | EKVX NSCLC -62.4% | SN12C renal -75.3% | UO-31 renal -96.1% | TK-10 renal -96.1% | ACHN renal -94.6% | CAKI-1 renal -90.8% | A498 renal -99% | CCRF-CEM leukemia 1.21% | MOLT-4 leukemia -52%

Cc1ccc(C(CN(C)C)C(=O)c2ccccc2)cc1 (stereo not given)
active: HCT-15 colon -12.1% | HT29 colon -34.3% | UACC-62 melanoma 6.99% | LOX IMVI melanoma -6.07% | ACHN renal -2.93% | CCRF-CEM leukemia -9.16% | MOLT-4 leukemia -9.61%
inactive: SNB-75 CNS 54.1% | SNB-19 CNS 85.7% | U251 CNS 41.7% | PC-3 prostate 32.9% | SK-MEL-5 melanoma 64.1% | SK-MEL-28 melanoma 50.7% | SK-MEL-2 melanoma 49.7% | EKVX NSCLC 68.7% | SN12C renal 36.4% | UO-31 renal 53.5% | TK-10 renal 44.8% | CAKI-1 renal 52.4% | A498 renal 60.6%

CCOC(=O)CCN(CCC(=O)OCC)c1ccccc1
inactive: HCT-15 colon 101% | HT29 colon 99.7% | SNB-75 CNS 93.9% | SNB-19 CNS 104% | U251 CNS 92.5% | PC-3 prostate 93% | SK-MEL-5 melanoma 96.4% | UACC-62 melanoma 99.4% | LOX IMVI melanoma 95.8% | SK-MEL-28 melanoma 117% | SK-MEL-2 melanoma 96.7% | EKVX NSCLC 115% | SN12C renal 110% | UO-31 renal 77.8% | TK-10 renal 101% | ACHN renal 100% | CAKI-1 renal 116% | A498 renal 127% | CCRF-CEM leukemia 61.7% | MOLT-4 leukemia 96.5%

CCCCCCCCCCCC1=NC(C)(C)CN1CC(C)O (stereo not given)
active: HCT-15 colon 6.24% | HT29 colon -48.3% | UACC-62 melanoma -49.4% | LOX IMVI melanoma 6.88%
inactive: SNB-75 CNS 61.8% | SNB-19 CNS 96.8% | U251 CNS 33.9% | PC-3 prostate 51.4% | SK-MEL-5 melanoma 34% | SK-MEL-28 melanoma 59.8% | SK-MEL-2 melanoma 63.4% | EKVX NSCLC 68.8% | SN12C renal 69.8% | UO-31 renal 47.6% | TK-10 renal 91.7% | ACHN renal 80.2% | CAKI-1 renal 69.8% | A498 renal 99.8% | CCRF-CEM leukemia 25.5% | MOLT-4 leukemia 25.4%

OC(COCc1ccccc1)COCc1ccccc1
inactive: HCT-15 colon 109% | HT29 colon 106% | SNB-75 CNS 90.8% | SNB-19 CNS 111% | U251 CNS 96.1% | PC-3 prostate 111% | SK-MEL-5 melanoma 111% | UACC-62 melanoma 103% | LOX IMVI melanoma 101% | SK-MEL-28 melanoma 113% | SK-MEL-2 melanoma 111% | EKVX NSCLC 91.5% | SN12C renal 104% | UO-31 renal 91.6% | TK-10 renal 109% | ACHN renal 99% | CAKI-1 renal 96.5% | A498 renal 89.7% | CCRF-CEM leukemia 99.5% | MOLT-4 leukemia 96.4%

N/C(=C\C(=O)n1nc(-c2ccccc2)cc1N)c1ccccc1
inactive: HCT-15 colon 33.5% | HT29 colon 23.8% | SNB-75 CNS 29.9% | SNB-19 CNS 66.6% | U251 CNS 36.7% | PC-3 prostate 22.6% | SK-MEL-5 melanoma 32.2% | UACC-62 melanoma 36.9% | LOX IMVI melanoma 51.4% | SK-MEL-28 melanoma 42.2% | EKVX NSCLC 69.5% | SN12C renal 62.1% | UO-31 renal 38.2% | TK-10 renal 101% | ACHN renal 63.7% | CAKI-1 renal 65.3% | A498 renal 67.8% | CCRF-CEM leukemia 40.1% | MOLT-4 leukemia 43%
active: SK-MEL-2 melanoma -16.7%

O=C(NCCN1CCCC1)n1cc(-c2ccncc2)c(-c2cc(O)cc(Cl)c2)n1
inactive: HCT-15 colon 88.6% | HT29 colon 90.1% | SNB-75 CNS 110% | SNB-19 CNS 98.5% | U251 CNS 82.9% | PC-3 prostate 103% | SK-MEL-5 melanoma 62.9% | UACC-62 melanoma 34.6% | LOX IMVI melanoma 79.7% | SK-MEL-28 melanoma 36.7% | SK-MEL-2 melanoma 90.8% | EKVX NSCLC 119% | SN12C renal 82.5% | UO-31 renal 100% | TK-10 renal 78.6% | ACHN renal 82.2% | CAKI-1 renal 109% | A498 renal 103% | CCRF-CEM leukemia 85.7% | MOLT-4 leukemia 82.7%

COc1cc(OC)c2sc(-c3ccc(-n4cncc4-c4ccc(OC)c(N)c4)cc3)nc2c1
inactive: HCT-15 colon 73.9% | HT29 colon 74.3% | SNB-75 CNS 81.8% | SNB-19 CNS 80.1% | U251 CNS 67.2% | PC-3 prostate 50.4% | SK-MEL-5 melanoma 53.1% | UACC-62 melanoma 85.6% | LOX IMVI melanoma 90.2% | SK-MEL-28 melanoma 104% | SK-MEL-2 melanoma 99.6% | EKVX NSCLC 64.5% | SN12C renal 87% | UO-31 renal 60.6% | TK-10 renal 82.8% | ACHN renal 90.4% | CAKI-1 renal 60.9% | A498 renal 77.8% | CCRF-CEM leukemia 59.2% | MOLT-4 leukemia 58.3%
